Reference: publication PMC7862700, “An all-to-all approach to the identification of sequence-specific readers for epigenetic DNA modifications on cytosine”

Assays:
Assay in all cases: DAPPL (digital affinity profiling via proximity ligation, sequencing); 10 mM Tris-HCl pH 7.5, 50 mM NaCl, 1 mM DTT, 4% glycerol, room temperature, 30 min; GST-TFs on glutathione beads, 16-mer random dsDNA library, 0.1% formaldehyde crosslink after washing; high values mean tight binding
[1] = target: T1, FEV (Homo sapiens, UniProt Q99581 1-238); conditions: protein: recombinant; tags: N-terminal GST; dsDNA, one strand shown
T1 sequence: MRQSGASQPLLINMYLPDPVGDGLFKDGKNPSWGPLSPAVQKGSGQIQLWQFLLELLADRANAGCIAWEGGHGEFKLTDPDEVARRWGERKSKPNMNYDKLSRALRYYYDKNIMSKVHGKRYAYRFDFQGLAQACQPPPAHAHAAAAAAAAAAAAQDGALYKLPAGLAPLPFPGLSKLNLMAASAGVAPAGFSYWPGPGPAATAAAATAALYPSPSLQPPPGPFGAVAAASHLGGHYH
Outline: (§1)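 Binding signal is defined as a hexamer's read frequency for one factor over its frequency for the tag-only sample. To obtain reads, GST-fused human transcription factors were expressed in yeast, captured on glutathione beads, barcoded with DNA and pooled with that sample. Pools met 200 nmole of a 16-mer random double-stranded DNA library in Tris/NaCl/DTT/glycerol buffer for 30 min at room temperature before washing, 0.1% formaldehyde crosslinking, proximity ligation (BsaI/T4 ligase, 1 h, 37 °C), PCR and Illumina NextSeq500 sequencing.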

[2] = target: ETV5 (Homo sapiens, UniProt P41161 1-510); conditions: protein: recombinant; tags: N-terminal GST; dsDNA, one strand shown
Outline: as §1

[3] = target: HSF1 (Homo sapiens, UniProt Q00613 1-529); conditions: protein: recombinant; tags: N-terminal GST; chain copies: 3; dsDNA, one strand shown
Outline: as §1

[4] = target: T2, SPIC (Homo sapiens, UniProt Q8N5J4 1-248); conditions: protein: recombinant; tags: N-terminal GST; dsDNA, one strand shown
T2 sequence: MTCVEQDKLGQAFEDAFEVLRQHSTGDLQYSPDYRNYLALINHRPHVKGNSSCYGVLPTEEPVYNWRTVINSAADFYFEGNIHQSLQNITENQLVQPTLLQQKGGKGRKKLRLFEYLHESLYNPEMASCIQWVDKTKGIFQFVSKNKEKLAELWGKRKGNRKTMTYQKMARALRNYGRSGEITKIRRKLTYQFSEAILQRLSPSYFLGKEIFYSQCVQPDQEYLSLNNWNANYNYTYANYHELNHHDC
Outline: as §1

[5] = target: ELF4 (Homo sapiens, UniProt Q99607 1-663); conditions: protein: recombinant; tags: N-terminal GST; dsDNA, one strand shown
Outline: as §1

[6] = target: T3, ELK4 (Homo sapiens, UniProt P28324-2 1-405); conditions: protein: recombinant; tags: N-terminal GST; dsDNA, one strand shown
T3 sequence: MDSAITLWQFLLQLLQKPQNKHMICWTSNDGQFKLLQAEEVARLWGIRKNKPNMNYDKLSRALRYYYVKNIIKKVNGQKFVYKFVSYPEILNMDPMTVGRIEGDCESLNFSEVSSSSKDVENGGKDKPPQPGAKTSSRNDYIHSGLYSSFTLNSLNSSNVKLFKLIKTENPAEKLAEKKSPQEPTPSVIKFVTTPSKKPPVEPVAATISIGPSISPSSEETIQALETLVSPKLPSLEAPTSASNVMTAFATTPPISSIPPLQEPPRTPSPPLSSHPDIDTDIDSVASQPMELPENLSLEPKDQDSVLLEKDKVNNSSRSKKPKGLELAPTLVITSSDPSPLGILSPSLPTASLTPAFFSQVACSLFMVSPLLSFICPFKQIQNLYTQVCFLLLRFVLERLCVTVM
Outline: as §1

[7] = target: T4, ETV2 (Homo sapiens, UniProt O00321 1-342); conditions: protein: recombinant; tags: N-terminal GST; dsDNA, one strand shown
T4 sequence: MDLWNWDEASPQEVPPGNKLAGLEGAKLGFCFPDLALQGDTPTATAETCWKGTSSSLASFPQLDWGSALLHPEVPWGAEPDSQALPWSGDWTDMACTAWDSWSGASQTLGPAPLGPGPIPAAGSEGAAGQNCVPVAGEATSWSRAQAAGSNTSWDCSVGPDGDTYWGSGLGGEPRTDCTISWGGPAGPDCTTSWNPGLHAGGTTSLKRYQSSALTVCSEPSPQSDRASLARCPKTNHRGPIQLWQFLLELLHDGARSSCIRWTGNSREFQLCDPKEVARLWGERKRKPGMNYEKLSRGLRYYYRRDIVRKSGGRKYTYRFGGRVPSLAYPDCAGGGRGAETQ
Outline: as §1

[8] = target: T5, ELF3 (Homo sapiens, UniProt P78545 1-371); conditions: protein: recombinant; tags: N-terminal GST; dsDNA, one strand shown
T5 sequence: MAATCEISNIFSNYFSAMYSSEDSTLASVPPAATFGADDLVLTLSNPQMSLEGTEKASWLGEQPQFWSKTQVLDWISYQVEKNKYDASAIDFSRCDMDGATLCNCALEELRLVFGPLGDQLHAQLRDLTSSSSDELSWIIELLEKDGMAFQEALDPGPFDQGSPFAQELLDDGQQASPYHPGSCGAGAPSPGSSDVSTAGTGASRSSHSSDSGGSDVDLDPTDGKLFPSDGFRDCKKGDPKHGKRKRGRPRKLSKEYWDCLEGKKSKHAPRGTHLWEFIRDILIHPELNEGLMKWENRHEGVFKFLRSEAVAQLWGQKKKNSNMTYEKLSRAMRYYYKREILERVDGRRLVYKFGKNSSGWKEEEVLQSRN
Outline: as §1

[9] = target: CRX (Homo sapiens, UniProt O43186 1-299); conditions: protein: recombinant; tags: N-terminal GST; dsDNA, one strand shown
Outline: as §1

[10] = target: ETV1 (Homo sapiens, UniProt P50549 1-477); conditions: protein: recombinant; tags: N-terminal GST; dsDNA, one strand shown
Outline: as §1

[11] = target: T6, ERF (Homo sapiens, UniProt P50548 1-548); conditions: protein: recombinant; tags: N-terminal GST; dsDNA, one strand shown
T6 sequence: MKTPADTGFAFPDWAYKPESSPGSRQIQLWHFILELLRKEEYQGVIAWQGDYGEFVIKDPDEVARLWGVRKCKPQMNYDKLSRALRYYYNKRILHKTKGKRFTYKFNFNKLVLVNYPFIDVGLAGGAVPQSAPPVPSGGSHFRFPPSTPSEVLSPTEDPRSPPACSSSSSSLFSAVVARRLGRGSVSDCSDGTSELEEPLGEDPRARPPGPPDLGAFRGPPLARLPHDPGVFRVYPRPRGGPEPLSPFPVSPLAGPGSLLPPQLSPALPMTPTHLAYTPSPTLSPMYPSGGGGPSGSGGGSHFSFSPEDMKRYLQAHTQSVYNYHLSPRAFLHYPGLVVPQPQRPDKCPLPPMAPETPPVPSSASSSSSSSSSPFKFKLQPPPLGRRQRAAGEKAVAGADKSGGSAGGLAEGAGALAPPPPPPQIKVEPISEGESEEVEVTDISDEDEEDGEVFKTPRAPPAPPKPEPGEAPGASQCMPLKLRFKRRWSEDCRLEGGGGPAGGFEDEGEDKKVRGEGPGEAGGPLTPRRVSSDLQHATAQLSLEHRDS
Outline: as §1

[12] = target: T7, ETV3L (Homo sapiens, UniProt Q6ZN32 1-361); conditions: protein: recombinant; tags: N-terminal GST; dsDNA, one strand shown
T7 sequence: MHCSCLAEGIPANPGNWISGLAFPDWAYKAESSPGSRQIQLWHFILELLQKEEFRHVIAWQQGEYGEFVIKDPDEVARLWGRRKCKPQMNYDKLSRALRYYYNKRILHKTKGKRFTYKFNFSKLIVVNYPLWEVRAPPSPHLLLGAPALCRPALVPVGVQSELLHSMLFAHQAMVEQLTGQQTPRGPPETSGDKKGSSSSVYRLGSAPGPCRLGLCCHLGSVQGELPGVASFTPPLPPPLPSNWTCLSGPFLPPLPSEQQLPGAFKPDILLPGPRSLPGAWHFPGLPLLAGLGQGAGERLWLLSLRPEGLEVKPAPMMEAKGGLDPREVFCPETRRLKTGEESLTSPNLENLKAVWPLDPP
Outline: as §1

[13] = target: T8, ETS2 (Homo sapiens, UniProt P15036 1-469); conditions: protein: recombinant; tags: N-terminal GST; dsDNA, one strand shown
T8 sequence: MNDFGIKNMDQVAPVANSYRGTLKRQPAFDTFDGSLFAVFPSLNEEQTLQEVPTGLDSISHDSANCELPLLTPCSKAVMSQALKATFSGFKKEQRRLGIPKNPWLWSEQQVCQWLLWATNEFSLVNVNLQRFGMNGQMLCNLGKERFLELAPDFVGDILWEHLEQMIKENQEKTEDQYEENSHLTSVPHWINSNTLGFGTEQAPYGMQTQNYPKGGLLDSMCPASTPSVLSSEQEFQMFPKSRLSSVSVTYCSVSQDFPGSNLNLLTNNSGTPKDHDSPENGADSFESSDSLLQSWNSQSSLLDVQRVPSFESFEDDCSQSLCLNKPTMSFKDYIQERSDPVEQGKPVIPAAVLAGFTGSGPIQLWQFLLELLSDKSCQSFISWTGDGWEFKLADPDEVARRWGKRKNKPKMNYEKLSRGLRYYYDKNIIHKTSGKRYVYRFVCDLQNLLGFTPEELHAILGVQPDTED
Outline: as §1

[14] = target: T9, SPDEF (Homo sapiens, UniProt O95238 1-335); conditions: protein: recombinant; tags: N-terminal GST; dsDNA, one strand shown
T9 sequence: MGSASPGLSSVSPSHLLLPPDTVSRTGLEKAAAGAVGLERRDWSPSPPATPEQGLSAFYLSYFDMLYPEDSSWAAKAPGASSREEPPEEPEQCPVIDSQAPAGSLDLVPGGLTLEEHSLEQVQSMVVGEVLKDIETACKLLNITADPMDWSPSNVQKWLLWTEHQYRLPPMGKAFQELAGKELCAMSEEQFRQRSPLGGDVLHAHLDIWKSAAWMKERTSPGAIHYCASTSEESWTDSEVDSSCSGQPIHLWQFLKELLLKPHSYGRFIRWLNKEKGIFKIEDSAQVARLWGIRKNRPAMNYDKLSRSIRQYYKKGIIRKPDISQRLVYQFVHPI
Outline: as §1

[15] = target: T10, ETV7 (Homo sapiens, UniProt Q9Y603 1-341); conditions: protein: recombinant; tags: N-terminal GST; dsDNA, one strand shown
T10 sequence: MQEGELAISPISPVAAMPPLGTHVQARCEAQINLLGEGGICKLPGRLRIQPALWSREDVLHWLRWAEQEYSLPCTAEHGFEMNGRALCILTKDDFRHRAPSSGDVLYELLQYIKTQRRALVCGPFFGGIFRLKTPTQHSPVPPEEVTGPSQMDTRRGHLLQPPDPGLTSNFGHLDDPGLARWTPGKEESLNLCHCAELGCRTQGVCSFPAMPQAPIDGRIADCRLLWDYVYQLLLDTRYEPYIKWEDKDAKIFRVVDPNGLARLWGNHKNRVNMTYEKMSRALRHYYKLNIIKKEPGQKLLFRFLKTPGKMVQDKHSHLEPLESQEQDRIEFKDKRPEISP
Outline: as §1

[16] = target: T11, ELF5 (Homo sapiens, UniProt Q9UKW6-2 1-255); conditions: protein: recombinant; tags: N-terminal GST; dsDNA, one strand shown
T11 sequence: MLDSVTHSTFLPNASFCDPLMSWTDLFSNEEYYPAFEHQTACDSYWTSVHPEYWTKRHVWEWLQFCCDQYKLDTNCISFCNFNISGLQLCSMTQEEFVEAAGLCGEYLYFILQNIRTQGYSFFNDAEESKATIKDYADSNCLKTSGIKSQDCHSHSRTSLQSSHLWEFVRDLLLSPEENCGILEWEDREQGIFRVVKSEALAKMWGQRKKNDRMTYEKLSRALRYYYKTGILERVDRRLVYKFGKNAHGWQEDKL
Outline: as §1

[17] = target: T12, ETV3 (Homo sapiens, UniProt P41162-2 1-143); conditions: protein: recombinant; tags: N-terminal GST; dsDNA, one strand shown
T12 sequence: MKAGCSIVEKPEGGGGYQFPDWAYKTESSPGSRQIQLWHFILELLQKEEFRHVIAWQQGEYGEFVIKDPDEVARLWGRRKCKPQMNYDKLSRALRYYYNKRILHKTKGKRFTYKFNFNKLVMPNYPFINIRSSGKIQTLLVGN
Outline: as §1

[18] = target: ETV6 (Homo sapiens, UniProt P41212 1-452); conditions: protein: recombinant; tags: N-terminal GST; dsDNA, one strand shown
Outline: as §1

Chain of ELF4 (Q99607 whole entry): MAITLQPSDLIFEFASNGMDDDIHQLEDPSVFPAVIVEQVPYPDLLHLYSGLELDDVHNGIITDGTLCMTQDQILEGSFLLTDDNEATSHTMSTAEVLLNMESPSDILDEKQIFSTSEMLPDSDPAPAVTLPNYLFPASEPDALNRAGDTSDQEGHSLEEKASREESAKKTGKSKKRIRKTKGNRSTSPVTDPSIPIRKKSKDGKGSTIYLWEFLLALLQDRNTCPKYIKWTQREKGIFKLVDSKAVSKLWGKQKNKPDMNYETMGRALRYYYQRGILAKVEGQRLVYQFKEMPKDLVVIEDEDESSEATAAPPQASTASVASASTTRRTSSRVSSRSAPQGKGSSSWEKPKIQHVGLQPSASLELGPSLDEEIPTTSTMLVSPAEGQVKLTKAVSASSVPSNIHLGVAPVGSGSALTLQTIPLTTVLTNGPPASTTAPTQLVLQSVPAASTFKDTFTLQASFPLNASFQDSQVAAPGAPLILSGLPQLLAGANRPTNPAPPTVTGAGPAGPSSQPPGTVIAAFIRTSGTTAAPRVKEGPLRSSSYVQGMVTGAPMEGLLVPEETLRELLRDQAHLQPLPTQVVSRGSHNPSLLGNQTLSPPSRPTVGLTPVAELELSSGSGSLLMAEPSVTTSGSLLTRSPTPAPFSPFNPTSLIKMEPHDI
Chain of CRX (O43186 whole entry): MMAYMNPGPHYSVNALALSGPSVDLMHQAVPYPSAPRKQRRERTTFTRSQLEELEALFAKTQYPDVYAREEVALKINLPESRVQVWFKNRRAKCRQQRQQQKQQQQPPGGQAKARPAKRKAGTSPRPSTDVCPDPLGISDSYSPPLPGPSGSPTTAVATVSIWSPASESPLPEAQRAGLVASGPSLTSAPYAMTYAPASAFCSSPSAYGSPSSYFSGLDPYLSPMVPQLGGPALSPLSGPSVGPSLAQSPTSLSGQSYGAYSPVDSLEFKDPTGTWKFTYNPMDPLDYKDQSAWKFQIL
Chain of HSF1 (Q00613 whole entry): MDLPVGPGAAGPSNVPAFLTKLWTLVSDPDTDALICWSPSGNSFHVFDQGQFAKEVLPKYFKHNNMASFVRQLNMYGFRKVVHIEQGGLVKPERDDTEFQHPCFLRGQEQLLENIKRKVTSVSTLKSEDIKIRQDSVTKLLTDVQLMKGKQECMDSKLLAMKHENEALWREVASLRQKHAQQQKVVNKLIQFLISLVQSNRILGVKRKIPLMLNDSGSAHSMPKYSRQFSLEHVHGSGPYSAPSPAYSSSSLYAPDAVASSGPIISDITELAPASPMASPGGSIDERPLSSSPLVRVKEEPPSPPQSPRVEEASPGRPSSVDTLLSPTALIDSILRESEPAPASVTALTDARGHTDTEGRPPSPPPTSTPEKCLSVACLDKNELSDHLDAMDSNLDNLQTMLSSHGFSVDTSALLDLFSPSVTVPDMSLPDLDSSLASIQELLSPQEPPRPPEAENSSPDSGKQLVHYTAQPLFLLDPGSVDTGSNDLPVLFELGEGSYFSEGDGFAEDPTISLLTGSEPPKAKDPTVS
Chain of ETV5 (P41161 whole entry): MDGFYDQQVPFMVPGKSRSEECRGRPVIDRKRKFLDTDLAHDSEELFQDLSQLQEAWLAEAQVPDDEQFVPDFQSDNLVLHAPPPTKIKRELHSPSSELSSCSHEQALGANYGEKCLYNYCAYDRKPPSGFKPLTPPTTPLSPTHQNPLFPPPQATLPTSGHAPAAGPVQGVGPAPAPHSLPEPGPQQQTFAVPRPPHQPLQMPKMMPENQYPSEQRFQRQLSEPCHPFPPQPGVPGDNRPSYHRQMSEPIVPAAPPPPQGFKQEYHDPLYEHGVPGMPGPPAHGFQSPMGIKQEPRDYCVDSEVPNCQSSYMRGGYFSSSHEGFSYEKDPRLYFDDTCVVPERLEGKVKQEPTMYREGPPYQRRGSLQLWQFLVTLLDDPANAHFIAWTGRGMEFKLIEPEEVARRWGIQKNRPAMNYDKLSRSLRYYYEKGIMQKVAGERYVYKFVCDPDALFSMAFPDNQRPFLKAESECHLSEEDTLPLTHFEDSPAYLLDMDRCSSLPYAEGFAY
Chain of ETV1 (P50549 whole entry): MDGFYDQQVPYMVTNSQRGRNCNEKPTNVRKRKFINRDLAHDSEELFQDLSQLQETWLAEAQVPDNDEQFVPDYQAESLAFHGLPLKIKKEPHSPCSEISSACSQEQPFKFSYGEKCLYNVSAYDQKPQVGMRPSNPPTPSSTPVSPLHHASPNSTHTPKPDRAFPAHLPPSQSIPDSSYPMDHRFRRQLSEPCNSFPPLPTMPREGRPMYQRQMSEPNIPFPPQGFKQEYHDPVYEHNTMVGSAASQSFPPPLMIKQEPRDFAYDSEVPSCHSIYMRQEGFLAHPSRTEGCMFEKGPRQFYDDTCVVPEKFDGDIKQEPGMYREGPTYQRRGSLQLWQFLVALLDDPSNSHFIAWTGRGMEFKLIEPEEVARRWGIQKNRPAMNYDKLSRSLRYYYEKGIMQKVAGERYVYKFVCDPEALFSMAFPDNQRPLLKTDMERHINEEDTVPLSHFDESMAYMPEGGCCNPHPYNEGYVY
Chain of ETV6 (P41212 whole entry): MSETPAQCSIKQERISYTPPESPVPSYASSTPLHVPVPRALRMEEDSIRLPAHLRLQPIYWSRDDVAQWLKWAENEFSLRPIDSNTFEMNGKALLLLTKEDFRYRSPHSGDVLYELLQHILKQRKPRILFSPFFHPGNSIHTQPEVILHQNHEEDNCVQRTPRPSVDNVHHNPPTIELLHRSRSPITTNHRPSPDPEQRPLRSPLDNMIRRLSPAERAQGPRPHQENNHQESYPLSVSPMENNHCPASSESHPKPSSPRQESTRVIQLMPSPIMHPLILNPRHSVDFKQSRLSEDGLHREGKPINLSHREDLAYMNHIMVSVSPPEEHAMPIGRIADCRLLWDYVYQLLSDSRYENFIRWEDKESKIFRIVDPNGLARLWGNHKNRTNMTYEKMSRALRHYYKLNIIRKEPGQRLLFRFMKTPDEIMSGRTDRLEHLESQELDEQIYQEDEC

With TCCCCG the binding signal [1] was 1.17 fold enrichment (6-mer frequency, TF over GST control), the binding signal [2] was 1.22 fold enrichment (6-mer frequency, TF over GST control) and the binding signal [3] was 1.16 fold enrichment (6-mer frequency, TF over GST control). For the same sequence, the binding signal [4] was 1.04 fold enrichment (6-mer frequency, TF over GST control), the binding signal [5] was 1.22 fold enrichment (6-mer frequency, TF over GST control) and the binding signal [6] was 1.12 fold enrichment (6-mer frequency, TF over GST control). For the same sequence, the binding signal [7] was 1.26 fold enrichment (6-mer frequency, TF over GST control), the binding signal [8] was 1.27 fold enrichment (6-mer frequency, TF over GST control) and the binding signal [9] was 1.21 fold enrichment (6-mer frequency, TF over GST control). For the same sequence, the binding signal [10] was 1.13 fold enrichment (6-mer frequency, TF over GST control), the binding signal [11] was 1.21 fold enrichment (6-mer frequency, TF over GST control) and the binding signal [12] was 1.17 fold enrichment (6-mer frequency, TF over GST control). The binding signal [13] was 1.11 fold enrichment (6-mer frequency, TF over GST control), the binding signal [14] was 1.14 fold enrichment (6-mer frequency, TF over GST control) and the binding signal [15] was 1.15 fold enrichment (6-mer frequency, TF over GST control). For the same sequence, the binding signal [16] was 1.24 fold enrichment (6-mer frequency, TF over GST control), the binding signal [17] was 1.27 fold enrichment (6-mer frequency, TF over GST control) and the binding signal [18] was 1.13 fold enrichment (6-mer frequency, TF over GST control).
